Source: PubChem BioAssay (NCI)
The panel holds about 83,000 compounds, 20% with a hit somewhere; the sample as a whole holds those more often.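 Cells were grown in 96-well plates and exposed to the test compound at a single concentration for 48 hours; results are reported as percent growth, with values below 10 considered active.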 Calls of active or inactive are those of the source.

system: OVCAR-5 ovarian; assay: NCI-60 one-dose screen, 48 h (100 = growth as untreated, 0 = no growth, -100 = all killed); conditions: 10 µM unless noted

SMILES | growth
COc1ccc(-c2cn(-c3cccc(C(=O)/C=C/c4ccc(O)c(OC)c4)c3)c(=O)[nH]2)cc1 | 33% (inactive)
Cc1ccccc1N1C(c2ccccc2)=NNC12C=CC(=O)c1c(O)cccc12 (centres undefined) | 83.8% (inactive)
COc1cc(Nc2ccnc3ccc(Br)cc23)cc(OC)c1OC | 51.6% (inactive)
CN1CCN(Cc2ccc(NC(=O)c3cncc(C#Cc4ccc(N)nc4)c3)cc2C(F)(F)F)CC1 | 12.5% (inactive)
COc1ccc(Sc2[nH]c(C=O)c3ccccc23)cc1 | 28.5% (inactive)
COCCOCCOCc1n(Cc2ccc3ccccc3n2)c2ccccc2[n+]1Cc1ccc2ccccc2c1 | 14.7% (inactive)
COc1ccc(C2C3CCc4ccccc4C3=NN2C(=O)c2cc(OC)c(OC)c(OC)c2)cc1O (centres undefined) | 101% (inactive)
O=c1[nH]cnc2nc[nH]c12 | 98.5% (inactive)
CC(=O)O[C@H]1[C@H](CC#CC#CC[C@@H]2C[C@]3(C)[C@H]4CC=C5[C@H]6[C@@H](C)[C@H](C)CC[C@]6(C(=O)NCCN(CCN)CCN)CC[C@@]5(C)[C@]4(C)CC[C@H]3C(C)(C)[C@H]2OC(C)=O)C[C@]2(C)[C@H]3CC=C4[C@H]5[C@@H](C)[C@H](C)CC[C@]5(C(=O)NCCN(CCN)CCN)CC[C@@]4(C)[C@]3(C)CC[C@H]2C1(C)C | 54.6% (inactive)
Fc1ccc2nc(-c3ccc(-c4noc(-c5ccc(Cl)cc5)n4)cc3)[nH]c2c1 | 113% (inactive)
CCNS(=O)(=O)c1ccc(C)cc1 | 97.2% (inactive)
OC(c1cc(-c2ccc(C(F)(F)F)cc2)nc(-c2ccc(C(F)(F)F)cc2)c1)C1CCCCN1 (centres undefined) | -77% (active)
CC1(C)C(N(O)C(=O)Nc2ccc(Cl)cc2)N(c2ccc(Cl)cc2)C(=O)N1CC(=O)N/N=C/C=C/c1ccc([N+](=O)[O-])o1 (centres undefined) | 6.4% (active)
Cc1cc(N=Nc2ccc(-c3ccc(N=Nc4ccc(O)c(C(=O)O)c4)cc3)cc2)c(N)c(N=Nc2ccc(C(=O)O)cc2)c1N | 100% (inactive)
NC(N)=N/N=C\c1cccc(OCc2ccccc2)c1 | 85.3% (inactive)
CNC(=O)c1ccccc1Sc1ccc2c(/C=C/c3ccccn3)n[nH]c2c1 | 41.4% (inactive)
CC(=O)c1c(C)nc(-c2cc(C)cc(Cl)c2)nc1-c1cccc(Oc2ccccc2)c1 | 107% (inactive)
CCN(CC)Cc1cc(Nc2nc(NC3CCC(N(C)C)CC3)c3ccccc3n2)ccc1OC (centres undefined) | 92.3% (inactive)
Cc1nc2c(-c3cnc(N)nc3)nc(N3CCOCC3)nc2n1C(C)C | 7.67% (active)
C[C@@H]1C[C@H](N)C[C@H](c2ccncc2NC(=O)c2ccc(F)c(-c3c(F)cccc3F)n2)C1 | 71.3% (inactive)

SMILES | growth
Nc1nonc1-c1nc2ccccc2n1Cc1ccc(F)cc1 | 80.4% (inactive)
C=CC[C@]1(O)CC[C@H]2[C@@H]3CCc4cc(O)ccc4[C@H]3CC[C@@]21C | 98.5% (inactive)
[Ag].[Ag].[NH-]S(=O)(=O)c1ccc(N=Nc2cc(N=Nc3ccc(S([NH-])(=O)=O)cc3)c3c(NC(=O)C(Cl)Cl)cccc3c2OC(=O)C(Cl)Cl)cc1.[c-]1nccs1.[c-]1nccs1 | 120% (inactive)
CCCCCCCCCCCCCCC(C(=O)OCC)C(=O)OCC | 103% (inactive)
CN(C)c1ccc(C(c2ccccc2)c2ccc(N(C)C)cc2)cc1 | 94% (inactive)
Cc1n(Cc2ccc3ccccc3n2)cc[n+]1Cc1ccc2ccccc2c1 | 9.08% (active)
FC(F)(F)c1ccc(/C=N/Nc2nnc3n2N=C(c2ccc(Cl)cc2)CS3)cc1 | 92.7% (inactive)
CS(=O)(=O)Nc1cc(-c2cc3ncc(C#N)c(Nc4ccc(Oc5ccccc5)c(Cl)c4)c3s2)cnc1Cl | 75.9% (inactive)
Cc1cc(C)c2c(n1)sc1c(Nc3ccc(O)cc3)ncnc12 | 55.4% (inactive)
c1ccc(C2=Nc3ccccc3SC2)cc1 | 98.6% (inactive)
COc1cc2c(cc1OCCCOc1cc3c(cc1OC)C(=O)N1CCC[C@H]1C=N3)C=CC(C)(C)O2 | 115% (inactive)
O=[N+]([O-])c1cccc(N=C(Nc2cccc([N+](=O)[O-])c2)c2ccccc2)c1 | 99.9% (inactive)
C=CCn1c(C)nc2cc(Nc3nc(N4CCOCC4)nc4nc[nH]c34)ccc21 | 74.1% (inactive)
C=C1NC(=O)C(C(C)CC)NC(=O)C2CSCC(NC(=O)CCC(=O)O)C(=O)NC(Cc3ccccc3)C(=O)NC(C)C(=O)NC(CC(C)CC)C(=O)NC(C(=O)NC(Cc3ccccc3)C(=O)N3CCCC3C(=O)N2)C(C)OC(=O)C(CO)NC(=O)C(C(O)COC)N(C)C(=O)C(C(C)C)NC(=O)C(CC(C)CC)NC1=O (centres undefined) | 44.9% [6 µM] (inactive)
COc1ccc(-c2nc(-c3cc(OC)cc(OC)c3)[nH]c2-c2ccc(OC)cc2)cc1 | 77.7% (inactive)
N#Cc1nc(-c2cccc(Br)c2)cc(-c2ccc(Nc3nc(N4CCCCC4)nc(N4CCCCC4)n3)cc2)c1N | 9.23% (active)
NC(N)=N/N=C\c1ccc(OCc2ccccc2)cc1 | 82.8% (inactive)
CCN(CC)CCC(CNc1ccnc2cc(Cl)ccc12)c1ccc(O)cc1 (centres undefined) | 103% (inactive)
COS(=O)(=O)CCN(CCOS(C)(=O)=O)S(C)(=O)=O | 101% (inactive)
